Test results from PubChem BioAssay (NCI).
Values joined by “and” are separate entries in the source; they are usually repeats but may differ in a detail not shown here. Identical values can stand only once. The panel holds about 83,000 compounds, 20% with a hit somewhere; the sample as a whole holds those more often.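 The test compound was applied at a single concentration to cells in 96-well plates for 48 hours, and percent growth was recorded.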 Active and inactive are the calls of the source. How the source made its calls: active means growth percent below 10; inactive means the rest.

Tests used:
Assay in all cases: NCI-60 one-dose screen, 48 h (100 = growth as untreated, 0 = no growth, -100 = all killed)
SR leukemia = conditions: 10 µM
RPMI-8226 leukemia = conditions: 10 µM
OVCAR-8 ovarian = conditions: 10 µM
OVCAR-5 ovarian = conditions: 10 µM
OVCAR-4 ovarian = conditions: 10 µM
SK-OV-3 ovarian = conditions: 10 µM
IGROV1 ovarian = conditions: 10 µM
OVCAR-3 ovarian = conditions: 10 µM
HS 578T breast = conditions: 10 µM
NCI/ADR-RES ovarian = conditions: 10 µM
T-47D breast = conditions: 10 µM
MDA-MB-435 melanoma = conditions: 10 µM
SW-620 colon = conditions: 10 µM
MCF7 breast = tested on: MCF7 breast
HCT-116 colon = conditions: 10 µM
HCC-2998 colon = conditions: 10 µM
KM12 colon = conditions: 10 µM
BT-549 breast = conditions: 10 µM

Measured: growth

CC(=O)c1ccc2c(ccc3ccccc32)c1
inactive: SR leukemia 97.2% | RPMI-8226 leukemia 101% | OVCAR-8 ovarian 94.7% | OVCAR-5 ovarian 104% | OVCAR-4 ovarian 100% | SK-OV-3 ovarian 112% | IGROV1 ovarian 101% | OVCAR-3 ovarian 115% | HS 578T breast 107% | NCI/ADR-RES ovarian 108% | T-47D breast 98.9% | MDA-MB-435 melanoma 96.3% | SW-620 colon 99.7% | MCF7 breast; 10 µM unless noted 96.3% | HCT-116 colon 90.3% | HCC-2998 colon 109% | KM12 colon 106%

O=C(Nc1cccc(NC(=O)Nc2cc(C(F)(F)F)ccc2Cl)c1)Nc1cc(C(F)(F)F)ccc1Cl
active: SR leukemia -15.6% | RPMI-8226 leukemia -14.5% | OVCAR-4 ovarian 7.2% | OVCAR-3 ovarian -5.64% | T-47D breast 8.32% | MCF7 breast; 10 µM unless noted 6.53%
inactive: OVCAR-8 ovarian 14.3% | OVCAR-5 ovarian 27.7% | SK-OV-3 ovarian 36.2% | IGROV1 ovarian 26.9% | HS 578T breast 18.9% | NCI/ADR-RES ovarian 26.2% | MDA-MB-435 melanoma 12.8% | SW-620 colon 13.5% | HCT-116 colon 13.2% | HCC-2998 colon 37.6% | KM12 colon 12.1%

COC(=O)/C=C/C(=O)NC(N)=O
inactive: SR leukemia 95.9% | RPMI-8226 leukemia 103% | OVCAR-8 ovarian 99.5% | OVCAR-5 ovarian 98.3% | OVCAR-4 ovarian 98.5% | SK-OV-3 ovarian 96.2% | IGROV1 ovarian 116% | OVCAR-3 ovarian 107% | HS 578T breast 107% | NCI/ADR-RES ovarian 109% | T-47D breast 95.3% | MDA-MB-435 melanoma 99% | SW-620 colon 103% | MCF7 breast; 10 µM unless noted 94.8% | HCT-116 colon 103% | HCC-2998 colon 122% | KM12 colon 102%

Cc1ccc(Cl)cc1NC(=O)N(C)CCO
inactive: SR leukemia 113% | RPMI-8226 leukemia 97.4% | OVCAR-8 ovarian 112% | OVCAR-5 ovarian 111% | OVCAR-4 ovarian 136% | SK-OV-3 ovarian 114% | IGROV1 ovarian 93% | OVCAR-3 ovarian 130% | HS 578T breast 236% | NCI/ADR-RES ovarian 112% | T-47D breast 104% | MDA-MB-435 melanoma 117% | SW-620 colon 137% | MCF7 breast; 10 µM unless noted 88.7% | HCT-116 colon 112% | HCC-2998 colon 104% | KM12 colon 120%

COC(=O)c1ccccc1N(C)C
inactive: SR leukemia 78.2% | RPMI-8226 leukemia 100% | OVCAR-8 ovarian 105% | OVCAR-5 ovarian 114% | OVCAR-4 ovarian 101% | SK-OV-3 ovarian 95.7% | IGROV1 ovarian 106% | OVCAR-3 ovarian 106% | HS 578T breast 105% | NCI/ADR-RES ovarian 101% | T-47D breast 93.5% | MDA-MB-435 melanoma 108% | SW-620 colon 107% | MCF7 breast; 10 µM unless noted 97.1% | HCT-116 colon 98.4% | HCC-2998 colon 113% | KM12 colon 107%

Cc1cc(C)cc(NCCC#N)c1
inactive: SR leukemia 107% | RPMI-8226 leukemia 106% | OVCAR-8 ovarian 126% | OVCAR-5 ovarian 112% | OVCAR-4 ovarian 102% | SK-OV-3 ovarian 106% | IGROV1 ovarian 110% | OVCAR-3 ovarian 105% | HS 578T breast 134% | NCI/ADR-RES ovarian 110% | T-47D breast 107% | MDA-MB-435 melanoma 111% | SW-620 colon 102% | MCF7 breast; 10 µM unless noted 101% | HCT-116 colon 106% | HCC-2998 colon 109% | KM12 colon 107%

Cc1cc(Cc2cc(C)c(N)cc2N)c(N)cc1N
inactive: SR leukemia 55.2% | RPMI-8226 leukemia 92.8% | OVCAR-8 ovarian 89.7% | OVCAR-5 ovarian 116% | OVCAR-4 ovarian 111% | SK-OV-3 ovarian 82.2% | IGROV1 ovarian 87.5% | OVCAR-3 ovarian 94.9% | HS 578T breast 93.8% | NCI/ADR-RES ovarian 95.8% | T-47D breast 83.5% | MDA-MB-435 melanoma 106% | SW-620 colon 90.8% | MCF7 breast; 10 µM unless noted 88.6% | HCT-116 colon 94.8% | HCC-2998 colon 108% | KM12 colon 99.5%

CC(C)CCCC(=O)O
inactive: SR leukemia 89.4% | RPMI-8226 leukemia 105% | OVCAR-8 ovarian 114% | OVCAR-5 ovarian 100% | OVCAR-4 ovarian 96.8% | SK-OV-3 ovarian 108% | IGROV1 ovarian 104% | OVCAR-3 ovarian 114% | HS 578T breast 103% | NCI/ADR-RES ovarian 109% | T-47D breast 104% | BT-549 breast 108% | MDA-MB-435 melanoma 105% | MCF7 breast; 10 µM unless noted 96% | HCT-116 colon 107% | HCC-2998 colon 103% | KM12 colon 102%

Cc1ccccc1C1N=C2Oc3ccccc3C=C2C(=O)N1 (stereo unspecified)
inactive: SR leukemia 45.2% | RPMI-8226 leukemia 95.4% | OVCAR-8 ovarian 53.3% | OVCAR-5 ovarian 17.3% | OVCAR-4 ovarian 74.5% | IGROV1 ovarian 43.3% | HS 578T breast 32.8% | T-47D breast 48.1% | BT-549 breast 27.2% | MCF7 breast; 10 µM unless noted 20.8% | HCT-116 colon 42.1% | HCC-2998 colon 26.1% | KM12 colon 64.8%
active: SK-OV-3 ovarian -6.3% | OVCAR-3 ovarian -27.1% | NCI/ADR-RES ovarian 9.64% | MDA-MB-435 melanoma -57.7%

CN(C)C(C)(C)CC(C)(C)C
inactive: SR leukemia 93.5% | RPMI-8226 leukemia 110% | OVCAR-8 ovarian 109% | OVCAR-5 ovarian 102% | OVCAR-4 ovarian 108% | SK-OV-3 ovarian 109% | IGROV1 ovarian 106% | OVCAR-3 ovarian 100% | HS 578T breast 104% | NCI/ADR-RES ovarian 103% | T-47D breast 104% | MDA-MB-435 melanoma 109% | SW-620 colon 101% | MCF7 breast; 10 µM unless noted 101% | HCT-116 colon 100% | HCC-2998 colon 109% | KM12 colon 93.6%

NC(C(=O)O)c1ccc([N+](=O)[O-])cc1 (stereo unspecified)
inactive: SR leukemia 113% | RPMI-8226 leukemia 116% | OVCAR-8 ovarian 112% | OVCAR-5 ovarian 92.2% | OVCAR-4 ovarian 107% | SK-OV-3 ovarian 96.4% | IGROV1 ovarian 109% | OVCAR-3 ovarian 107% | HS 578T breast 117% | NCI/ADR-RES ovarian 105% | T-47D breast 99.3% | MDA-MB-435 melanoma 111% | SW-620 colon 109% | MCF7 breast; 10 µM unless noted 95.3% | HCT-116 colon 105% | HCC-2998 colon 111% | KM12 colon 99.4%

O=C(O)CCCc1ccccc1
inactive: SR leukemia 96.9% | RPMI-8226 leukemia 110% | OVCAR-8 ovarian 96.7% | OVCAR-5 ovarian 104% | OVCAR-4 ovarian 117% | SK-OV-3 ovarian 110% | IGROV1 ovarian 121% | OVCAR-3 ovarian 121% | HS 578T breast 118% | NCI/ADR-RES ovarian 103% | T-47D breast 101% | BT-549 breast 105% | MDA-MB-435 melanoma 98.9% | MCF7 breast; 10 µM unless noted 104% | HCT-116 colon 104% | HCC-2998 colon 107% | KM12 colon 114%

C#Cc1cccc(NC(=O)c2ccc(Cl)cc2Cl)c1
inactive: SR leukemia 115% | RPMI-8226 leukemia 78.1% | OVCAR-8 ovarian 105% | OVCAR-5 ovarian 110% | OVCAR-4 ovarian 95.5% | SK-OV-3 ovarian 95.5% | IGROV1 ovarian 115% | OVCAR-3 ovarian 109% | HS 578T breast 108% | NCI/ADR-RES ovarian 104% | T-47D breast 95.2% | MDA-MB-435 melanoma 103% | SW-620 colon 91.9% | MCF7 breast; 10 µM unless noted 90.3% | HCT-116 colon 93.2% | HCC-2998 colon 113% | KM12 colon 115%

CC1(C(=O)O)NC(C(=O)O)Cc2c1[nH]c1ccccc21 (stereo unspecified)
inactive: SR leukemia 92.8% | RPMI-8226 leukemia 95.4% | OVCAR-8 ovarian 104% | OVCAR-5 ovarian 101% | OVCAR-4 ovarian 105% | SK-OV-3 ovarian 92.7% | IGROV1 ovarian 107% | OVCAR-3 ovarian 112% | HS 578T breast 109% | NCI/ADR-RES ovarian 104% | T-47D breast 95.7% | BT-549 breast 119% | MDA-MB-435 melanoma 94.6% | MCF7 breast; 10 µM unless noted 98% | HCT-116 colon 92.6% | HCC-2998 colon 104% | KM12 colon 103%

COCCOC(=O)c1ccc(C(C)C)cc1
inactive: SR leukemia 95.7% | RPMI-8226 leukemia 108% | OVCAR-8 ovarian 103% | OVCAR-5 ovarian 104% | OVCAR-4 ovarian 104% | SK-OV-3 ovarian 82.1% | IGROV1 ovarian 104% | OVCAR-3 ovarian 99.5% | HS 578T breast 117% | NCI/ADR-RES ovarian 96% | T-47D breast 85% | MDA-MB-435 melanoma 102% | SW-620 colon 104% | MCF7 breast; 10 µM unless noted 95.6% | HCT-116 colon 100% | HCC-2998 colon 103% | KM12 colon 101%

COc1cc2c3cc1Oc1c(OC)c(OC)cc4c1C(Cc1ccc(O)c(c1)Oc1ccc(cc1)CC3N(C)CC2)N(C)CC4 (stereo unspecified)
active: SR leukemia -1.66% | RPMI-8226 leukemia -27.4% | OVCAR-8 ovarian 7.71% | OVCAR-5 ovarian -0.193% | NCI/ADR-RES ovarian 0.974% | T-47D breast -64.6% | SW-620 colon -46.8% | MCF7 breast; 10 µM -71% | HCT-116 colon -94.7% | HCC-2998 colon -72.7%
81.8% (inactive) and -100% (active): MCF7 breast; 100 µM
inactive: OVCAR-4 ovarian 13.5% | SK-OV-3 ovarian 43% | IGROV1 ovarian 13.7% | OVCAR-3 ovarian 18.8% | HS 578T breast 55.3% | BT-549 breast 32.8% | KM12 colon 12.9%

CCn1c(=O)n(C)c2c(=O)n(C)c(=O)n(C)c21
inactive: SR leukemia 101% | RPMI-8226 leukemia 106% | OVCAR-8 ovarian 101% | OVCAR-5 ovarian 108% | OVCAR-4 ovarian 111% | SK-OV-3 ovarian 106% | IGROV1 ovarian 122% | HS 578T breast 110% | NCI/ADR-RES ovarian 105% | T-47D breast 98% | BT-549 breast 101% | MDA-MB-435 melanoma 98.6% | SW-620 colon 107% | MCF7 breast; 10 µM unless noted 103% | HCT-116 colon 109% | HCC-2998 colon 87.8%

NC(=S)CN1CCOCC1
inactive: SR leukemia 78.2% | RPMI-8226 leukemia 93.7% | OVCAR-8 ovarian 105% | OVCAR-5 ovarian 105% | OVCAR-4 ovarian 121% | SK-OV-3 ovarian 112% | IGROV1 ovarian 102% | OVCAR-3 ovarian 111% | NCI/ADR-RES ovarian 105% | T-47D breast 114% | MDA-MB-435 melanoma 111% | SW-620 colon 103% | HCT-116 colon 109% | HCC-2998 colon 102% | KM12 colon 102%

O=S(=O)(O)CC(O)CN1CCN(CCO)CC1 (stereo unspecified)
inactive: SR leukemia 92.4% | RPMI-8226 leukemia 96.3% | OVCAR-8 ovarian 98.8% | OVCAR-5 ovarian 117% | OVCAR-4 ovarian 114% | SK-OV-3 ovarian 95.3% | IGROV1 ovarian 124% | OVCAR-3 ovarian 108% | HS 578T breast 104% | NCI/ADR-RES ovarian 99.7% | T-47D breast 108% | MDA-MB-435 melanoma 113% | SW-620 colon 105% | MCF7 breast; 10 µM unless noted 96% | HCT-116 colon 101% | HCC-2998 colon 89.4% | KM12 colon 107%
